Results filed as inconclusive are left out. Calls of active or inactive are those of the source. The call rests on the fitted dose curve.
Columns and labels:
[1] = biological target: Acetylcholinesterase (Homo sapiens) (UniProt P22303); experiment: Acetylcholinesterase (AChE) small molecule antagonists: colormetric cell-based qHTS assay (AID 1347395); further: nearly all actives have a fitted effect of over 30% in size
Method in brief: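 Colorimetric readout: DTNB quantifies thiocholine from acetylthiocholine hydrolysed by endogenous AChE of SH-SY5Y cells (2,000/well, plated overnight). Compound pretreatment 30 min, substrate incubation 90 min, both 37 C.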

[2] = biological target: Acetylcholinesterase (Homo sapiens) (UniProt P22303); experiment: Acetylcholinesterase (AChE) small molecule antagonists: enzyme-based qHTS assay (AID 1347397); settings: Potency: AChE enzyme activity inhibition; outcome: AChE enzyme activity inhibition; further: nearly all actives have a fitted effect of over 55% in size
Method in brief: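 Colorimetric DTNB readout of acetylthiocholine hydrolysis, 10 min at room temperature, after 30 min room-temperature exposure of 50 mU/mL recombinant human enzyme to compound; DMSO vehicle control.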

[3] = biological target: Acetylcholinesterase (Homo sapiens) (UniProt P22303); experiment: Acetylcholinesterase (AChE) small molecule antagonists: fluorescence cell-based qHTS assay (AID 1347398); settings: Potency: AChE activity; outcome: AChE activity; further: nearly all actives have a fitted effect of over 50% in size
Method in brief: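 Cellular AChE activity read as thiocholine from acetylthiocholine hydrolysis, detected by Thiolite Green fluorescence at 490/520 nm after 40 min at room temperature. Compounds were pre-incubated 30 min at 37 C on adherent SH-SY5Y cells.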

[4] = biological target: Acetylcholinesterase (Homo sapiens) (UniProt P22303); experiment: Acetylcholinesterase (AChE) small molecule antagonists: enzyme-based qHTS assay with human liver microsomes (AID 1347399); settings: Potency: qHTS inhibition; outcome: qHTS inhibition; further: nearly all actives have a fitted effect of over 60% in size
Method in brief: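 Recombinant human AChE (50 mU/mL in the enzyme mix) and human liver microsomes (0.25 mg/mL final) were preincubated with compound and NADPH (0.25 mg/mL final) for 30 min at 37 C. Acetylthiocholine/DTNB was then added; thiocholine was read colorimetrically after 10 min at room temperature.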
On the % scale 0 is the no-effect control and ±100 the full control effect.

Chain of Acetylcholinesterase (Homo sapiens) (P22303 whole entry, looked up): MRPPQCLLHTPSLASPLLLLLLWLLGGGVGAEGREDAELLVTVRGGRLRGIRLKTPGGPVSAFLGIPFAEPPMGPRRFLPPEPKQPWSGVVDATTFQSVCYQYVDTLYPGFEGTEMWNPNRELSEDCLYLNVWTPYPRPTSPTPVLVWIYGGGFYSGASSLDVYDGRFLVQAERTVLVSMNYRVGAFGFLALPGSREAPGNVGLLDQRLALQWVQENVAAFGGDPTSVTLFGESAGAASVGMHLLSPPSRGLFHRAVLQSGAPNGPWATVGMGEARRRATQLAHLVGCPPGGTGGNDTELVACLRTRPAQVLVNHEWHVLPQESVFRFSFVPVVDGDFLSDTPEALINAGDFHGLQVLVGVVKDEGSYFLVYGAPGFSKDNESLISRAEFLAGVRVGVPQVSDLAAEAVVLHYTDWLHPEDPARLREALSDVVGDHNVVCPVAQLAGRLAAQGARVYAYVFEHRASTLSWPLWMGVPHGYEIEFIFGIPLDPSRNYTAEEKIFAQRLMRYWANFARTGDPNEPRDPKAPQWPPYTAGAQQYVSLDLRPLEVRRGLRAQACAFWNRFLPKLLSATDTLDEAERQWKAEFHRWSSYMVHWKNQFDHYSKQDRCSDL

CCc1ncc(C)[nH]1
inactive: Potency [1] | Potency [2] | Potency [3] | Potency [4]

NC(=O)NS(=O)(=O)c1ccc(N)cc1
inactive: Potency [1] | Potency [2] | Potency [3] | Potency [4]

C1=CCCC1
inactive: Potency [1] | Potency [2] | Potency [3] | Potency [4]

CC1CN(c2ccccc2)NC1=O (configuration not stated)
inactive: Potency [1] | Potency [2] | Potency [3] | Potency [4]

Cc1cc(C)cc(O)c1
inactive: Potency [1] | Potency [2] | Potency [3] | Potency [4]

CN(C)CCCNCCCN(C)C
inactive: Potency [1] | Potency [2] | Potency [3] | Potency [4]

CCCCCCCC(=O)OCC(COC(=O)CCCCCCC)OC(=O)CCCCCCC
inactive: Potency [1] | Potency [2] | Potency [3] | Potency [4]

O=C1OC2(c3cc(Br)c(O)c(Br)c3Oc3c2cc(Br)c(O)c3Br)c2c(Cl)c(Cl)c(Cl)c(Cl)c21
inactive: Potency [1] | Potency [2] | Potency [3] | Potency [4]

O=CCCCC=O
inactive: Potency [1] | Potency [2] | Potency [3] | Potency [4]

CCOC(=O)c1ccc(C)cc1
inactive: Potency [1] | Potency [2] | Potency [3] | Potency [4]

Nc1c(CC(=O)O)cccc1C(=O)c1ccc(Br)cc1
inactive: Potency [1] | Potency [2] | Potency [3] | Potency [4]

CCC(=O)Nc1ccc(O)cc1
inactive: Potency [1] | Potency [2] | Potency [3] | Potency [4]

CCCCC(CC)COC(=O)C(C#N)=C(c1ccccc1)c1ccccc1 (configuration not stated)
inactive: Potency [1] | Potency [2] | Potency [3] | Potency [4]

COCCCCCCCCOCCC[Si](C)(O[Si](C)(C)C)O[Si](C)(C)C
inactive: Potency [1] | Potency [2] | Potency [3] | Potency [4]

c1ccc2cnccc2c1
inactive: Potency [1] | Potency [2] | Potency [3] | Potency [4]

C#CCN(C)Cc1ccccc1
inactive: Potency [1] | Potency [2] | Potency [3] | Potency [4]

CC(=O)OCC(=O)[C@@]1(O)[C@H](C)C[C@H]2[C@@H]3CCC4=CC(=O)C=C[C@]4(C)[C@@]3(F)[C@@H](O)C[C@@]21C
inactive: Potency [1] | Potency [2] | Potency [3] | Potency [4]

CCCCCCCOC(C)=O
inactive: Potency [1] | Potency [2] | Potency [3] | Potency [4]

CC(=O)Oc1c(C)c(C)c2c(c1C)CC[C@@](C)(CCC[C@H](C)CCC[C@H](C)CCCC(C)C)O2
inactive: Potency [1] | Potency [2] | Potency [3] | Potency [4]

[O-]/[N+](=N\O)c1ccccc1
inactive: Potency [1] | Potency [2] | Potency [3] | Potency [4]

Cc1cc(C)c(C)c(C)c1
inactive: Potency [1] | Potency [2] | Potency [3] | Potency [4]

CCOC(=O)CC(=O)OCC
inactive: Potency [1] | Potency [2] | Potency [3] | Potency [4]

CCCCC(CC)COCCC#N (configuration not stated)
inactive: Potency [1] | Potency [2] | Potency [3] | Potency [4]

COCCOCCOCCOC
inactive: Potency [1] | Potency [2] | Potency [3] | Potency [4]

COC=O
inactive: activity, negative = inhibition [1] 2.05% [at 10.5 µM] | activity change, negative = inhibition [2] 0.267% [at 10.5 µM] | activity change, negative = inhibition [3] -1.7% [at 10.5 µM] | activity change, negative = inhibition [4] 0.679% [at 10.5 µM]

CCC/C=C(\C=O)CC
inactive: Potency [1] | Potency [2] | Potency [3] | Potency [4]

CCC=O
inactive: Potency [1] | Potency [2] | Potency [3] | Potency [4]

CN1CCC[C@H]1c1cccnc1
inactive: Potency [1] | Potency [2] | Potency [3] | Potency [4]

CSc1ccc(C=O)cc1
inactive: Potency [1] | Potency [2] | Potency [3] | Potency [4]

NS(=O)(=O)c1cc(C(=O)O)cc(N2CCCC2)c1Oc1ccccc1
inactive: Potency [1] | Potency [2] | Potency [3] | Potency [4]

C=CCCCCCCCCCCCCCCCC
inactive: activity, negative = inhibition [1] 2.13% [at 10.5 µM] | activity change, negative = inhibition [2] -0.28% [at 10.5 µM] | activity change, negative = inhibition [3] 3.23% [at 10.5 µM] | activity change, negative = inhibition [4] -0.261% [at 10.5 µM]

COCCC(=O)OC
inactive: Potency [1] | Potency [2] | Potency [3] | Potency [4]

O=C(O)CCCC[C@@H]1SC[C@@H]2NC(=O)N[C@@H]21
inactive: Potency [1] | Potency [2] | Potency [3] | Potency [4]

O=C(O)c1ccc(-n2nc(-c3ccccc3O)nc2-c2ccccc2O)cc1
inactive: Potency [1] | Potency [2] | Potency [3] | Potency [4]

C[C@@H]1C[C@H]2[C@@H]3CCC4=CC(=O)C=C[C@]4(C)[C@@]3(F)[C@@H](O)C[C@]2(C)[C@@]1(O)C(=O)COP(=O)(O)O
inactive: Potency [1] | Potency [2] | Potency [3] | Potency [4]

OCCN(CCO)c1cccc(Cl)c1
inactive: Potency [1] | Potency [2] | Potency [3] | Potency [4]

O=c1[nH]cnc2c1ncn2[C@H]1CC[C@@H](CO)O1
inactive: Potency [1] | Potency [2] | Potency [3] | Potency [4]

CC(=O)Nc1ccc(C)cc1
inactive: Potency [1] | Potency [2] | Potency [3] | Potency [4]

CCOC(=O)CN1CCCC1=O
inactive: Potency [1] | Potency [2] | Potency [3] | Potency [4]

Cc1ccc(-n2nc(C(C)(C)C)cc2NC(=O)Nc2ccc(OCCN3CCOCC3)c3ccccc23)cc1
inactive: Potency [1] | Potency [2] | Potency [3] | Potency [4]

C=C1CC/C=C(\C)CC[C@@H]2[C@@H]1CC2(C)C
inactive: Potency [1] | Potency [2] | Potency [3] | Potency [4]

OC[C@@H](O)C(O)[C@@H](O)CO (some centres not stated)
inactive: Potency [1] | Potency [2] | Potency [3] | Potency [4]

COC(=O)/C=C\C(=O)OC
inactive: Potency [1] | Potency [2] | Potency [3] | Potency [4]

— PubChem BioAssay (Tox21)
